Test results reported in PubChem BioAssay (NCATS).
Values joined by “and” are separate entries in the source; they are usually repeats but may differ in a detail not shown here. Identical values can stand only once. Inconclusive results are not listed. Active and inactive are the calls of the source. Unless noted, the call rests on the fitted dose curve; in most records, active means well fitted curve in the direction sought with a large enough effect; inconclusive means small, poorly fitted or top-dose-only effect, or another doubt; inactive means no such curve, though single readings can be large; an effect the other way counts as inactive or inconclusive.

Tests used:
[1] = biological target: Cytochrome P450 3A4 (Homo sapiens) (UniProt P08684); assay: qHTS Assay for Activators of Cytochrome P450 3A4 (AID 885); further: nearly all actives have a fitted effect of over 65% in size
Procedure, shortened: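 Using 20nM recombinant human CYP3A4 in potassium phosphate (200mM), substrate Luciferin-PPXE at 25uM, luminescent luciferin detection followed a 60-min RT NADPH reaction; data scaled to 57 uM ketoconazole.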

[2] = biological target: Androgen receptor (Homo sapiens) (UniProt P10275); assay: qHTS assay for small molecule agonists of androgen receptor signaling (AID 588515; active means well fitted curve in the direction sought with a large enough effect in the signal ratio, with a control signal flat; the % refers to the signal ratio; further: on the % scale 0 is the no-effect control and ±100 the full control effect); details: AR-UAS-bla HEK293, beta-lactamase ratio, agonist 16 h; stronger effect = higher value
Procedure, shortened: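 Stimulation of an AR-responsive β-lactamase reporter in GripTite HEK293 cells was measured after 16 h compound exposure at 37 °C, via CCF4 fluorescence after 2 h RT. EC50 from Hill fits, normalized to R1881 at 30 nM.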

[3] = biological target: Androgen receptor (Homo sapiens) (UniProt P10275); assay: qHTS assay for small molecule antagonists of androgen receptor signaling (AID 588516; active means well fitted curve in the direction sought with a large enough effect in the signal ratio, with a control signal flat, not every such curve was filed as active; the % refers to the signal ratio; further: on the % scale 0 is the no-effect control and ±100 the full control effect)
Procedure, shortened: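 Antagonist-mode qHTS: inhibition of R1881 (10 nM)-driven beta-lactamase expression in GripTite HEK 293 cells is measured after 16 h; values are Hill-derived IC50s normalized between R1881 and DMSO wells.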

[4] = Cell Viability - N2a (AID 540); details: N2a mouse neuroblastoma cell viability; activity change, negative = cytotoxicity: at 92.2 µM (top of the series);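 further: plate controls were DMSO alone for no effect and tamoxifen control for full effect; nearly all actives have a fitted effect of over 45% in size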
Procedure, shortened: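 CellTiter-Glo ATP luminescence, read 20 min after reagent at room temperature, reported viability following 40 h compound treatment at 37 °C. N2a mouse neuroblastoma cells seeded 1500/well; Hill equation gave AC50.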

[5] = Cell Viability - LYMP1-002 - Assay at 40 hr (AID 994); further: nearly all actives have a fitted effect of over 60% in size; further: potency means the concentration at half of the fitted maximal effect
Procedure, shortened: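 Cytotoxicity was read as loss of cellular ATP (CellTiter-Glo luminescence) after 40 hr compound exposure at 37 C of 2500 LYMP1-002 lymphoblastoid cells per well. Concentration-response data were fitted with the standard Hill equation to give AC50.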

[6] = biological target: Glucocorticoid receptor (Homo sapiens) (UniProt P04150); assay: GR-EFC Redistribution (AID 451; calls by dose curve; further: potency means the concentration at half of the fitted maximal effect); details: CHO-K1 GR-EFC translocation, beta-gal luminescence, 2 h
Procedure, shortened: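 CHO-K1 cells stably expressing nuclear-localized β-gal enzyme acceptor and GR fused C-terminally to the enzyme donor fragment; ligand-driven nuclear translocation restores β-gal by complementation. Compounds titrated up to 46 uM final, 2 h at 37 °C; luminescence read.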

[7] = biological target: Luciferin 4-monooxygenase (Photinus pyralis) (UniProt P08659); assay: Biochemical firefly luciferase enzyme assay for NPC (AID 624030); further: nearly all actives have a fitted effect of over 70% in size; further: potency means the concentration at half of the fitted maximal effect;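 on activity change, negative = inhibition: purified P. pyralis luciferase at 10 nM with luciferin and ATP substrate; 0% = DMSO and -100% = full luciferase inhibition by PTC124 control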
Procedure, shortened: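 Counter-screen for direct inhibition of the luciferase enzyme by approved-drug library compounds, run at 10 nM enzyme in 50 mM Tris acetate (final). Luminescence was read within 5 min of enzyme-buffer addition and normalized to PTC124 versus DMSO (0%).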

[8] = qHTS profiling for inhibitors of Plasmodium falciparum proliferation (AID 504749); further: potency means the concentration at half of the fitted maximal effect;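 on activity, negative = inhibition: 0% = DMSO vehicle and full inhibition = artemisinin control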; on all read-outs here: nearly all actives have a fitted effect of over 60% in size; details: P. falciparum in erythrocytes, SYBR Green DNA, 72 h; for activity, negative = inhibition: at 28.7 µM (top of the series)
Procedure, shortened: (§1)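 Quantitative HTS: compounds pinned into medium, infected erythrocytes added (0.3% parasitemia, 2.5% hematocrit), 72 h culture at 37 C under 5% CO2. Saponin/Triton lysis with SYBR Green I, overnight RT, then fluorescence read.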

AA1029 = assay: as above; details: P. falciparum in erythrocytes, SYBR Green DNA, 72 h; series mostly up to 28.7 µM
Procedure, shortened: as §1

ATS189 = assay: as above; details: P. falciparum in erythrocytes, SYBR Green DNA, 72 h; series mostly up to 28.7 µM
Procedure, shortened: as §1

ATS95 = assay: as above; details: P. falciparum in erythrocytes, SYBR Green DNA, 72 h; series mostly up to 28.7 µM
Procedure, shortened: as §1

CP238 = assay: as above; details: P. falciparum in erythrocytes, SYBR Green DNA, 72 h; series mostly up to 28.7 µM
Procedure, shortened: as §1

CP262 = assay: as above; details: P. falciparum in erythrocytes, SYBR Green DNA, 72 h; series mostly up to 28.7 µM
Procedure, shortened: as §1

CP265 = assay: as above; details: P. falciparum in erythrocytes, SYBR Green DNA, 72 h; series mostly up to 28.7 µM
Procedure, shortened: as §1

CP286 = assay: as above; details: P. falciparum in erythrocytes, SYBR Green DNA, 72 h; series mostly up to 28.7 µM
Procedure, shortened: as §1

PC15 = assay: as above; details: P. falciparum in erythrocytes, SYBR Green DNA, 72 h; series mostly up to 28.7 µM
Procedure, shortened: as §1

W2 = assay: as above; details: P. falciparum in erythrocytes, SYBR Green DNA, 72 h; series mostly up to 28.7 µM
Procedure, shortened: as §1

[9] = NFAT Signaling Pathway (AID 444; active means well fitted curve in either direction with a large enough effect, not every such curve was filed as active;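 further: carbachol stimulus at about its EC50 of 1 µM final; on the % scale 0 is the no-effect control and ±100 the full control effect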); details: Jurkat NFAT-bla M1, carbachol, beta-lactamase ratio, 5 h; at 7.69 µM (top of the series) unless noted
Procedure, shortened: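 Jurkat cells carrying an NFAT-driven β-lactamase reporter and co-transfected muscarinic M1 receptor were treated with compound plus carbachol (1 uM final, an EC50 level) for 5 h at 37 °C. CCF4 loading followed for 1 h at RT; 460/530 nm ratio gave %activity.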

[10] = Stat Signaling Pathway (AID 446; active means well fitted curve in either direction with a large enough effect, not every such curve was filed as active;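 further: ME-180 cervical cancer cells given 40 pM IL-6 alongside compound; SIE-controlled beta-lactamase reporter measured as 460/530 nm FRET emission ratio; on the % scale 0 is the no-effect control and ±100 the full control effect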)
Procedure, shortened: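 Overnight-plated ME-180 cells bearing a STAT Inducible Element beta-lactamase reporter; 5 h co-exposure to compound and 40 pM IL-6; values normalized to 300 pM IL-6 and 125 nM JAK inhibitor controls.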

[11] = biological target: Glucocorticoid receptor (Homo sapiens) (UniProt P04150); assay: qHTS assay for small molecule agonists of glucocorticoid receptor signaling (AID 588532; active means well fitted curve in the direction sought with a large enough effect in the signal ratio, with a control signal flat; the % refers to the signal ratio;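 further: 100% = dexamethasone at 0.1 µM and 0% = DMSO only wells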); details: HeLa MMTV-bla, beta-lactamase ratio, agonist, 18 h; stronger effect = higher value; percent of dexamethasone control, DMSO zero
Procedure, shortened: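 Titration series, up to 92 uM, applied to GRE-bla HeLa cells for 18 h at 37 C. Detection by CCF4 FRET substrate after 2 h at RT.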

Sequence of Glucocorticoid receptor (Homo sapiens) (P04150 whole entry, looked up, the tested form may be a part): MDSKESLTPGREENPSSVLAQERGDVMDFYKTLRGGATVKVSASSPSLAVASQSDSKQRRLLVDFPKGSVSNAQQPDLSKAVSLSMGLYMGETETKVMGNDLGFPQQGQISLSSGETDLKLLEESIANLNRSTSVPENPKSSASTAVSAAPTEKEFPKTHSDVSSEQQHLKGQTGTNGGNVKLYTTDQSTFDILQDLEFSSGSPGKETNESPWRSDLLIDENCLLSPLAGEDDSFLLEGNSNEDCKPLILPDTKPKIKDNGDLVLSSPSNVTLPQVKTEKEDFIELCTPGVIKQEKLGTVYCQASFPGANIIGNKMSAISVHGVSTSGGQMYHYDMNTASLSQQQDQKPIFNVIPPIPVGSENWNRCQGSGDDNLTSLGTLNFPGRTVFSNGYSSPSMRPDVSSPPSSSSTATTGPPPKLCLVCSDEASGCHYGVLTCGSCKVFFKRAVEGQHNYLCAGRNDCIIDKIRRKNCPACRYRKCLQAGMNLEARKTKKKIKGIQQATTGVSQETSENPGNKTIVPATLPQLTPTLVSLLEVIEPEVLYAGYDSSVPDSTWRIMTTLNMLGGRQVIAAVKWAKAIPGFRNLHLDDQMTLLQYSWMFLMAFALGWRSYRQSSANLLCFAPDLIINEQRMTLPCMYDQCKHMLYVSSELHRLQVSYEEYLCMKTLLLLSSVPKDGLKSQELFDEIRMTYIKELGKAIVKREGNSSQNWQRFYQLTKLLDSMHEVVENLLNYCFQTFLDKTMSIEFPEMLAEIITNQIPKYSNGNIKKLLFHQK
Sequence of Androgen receptor (Homo sapiens) (P10275 whole entry, looked up): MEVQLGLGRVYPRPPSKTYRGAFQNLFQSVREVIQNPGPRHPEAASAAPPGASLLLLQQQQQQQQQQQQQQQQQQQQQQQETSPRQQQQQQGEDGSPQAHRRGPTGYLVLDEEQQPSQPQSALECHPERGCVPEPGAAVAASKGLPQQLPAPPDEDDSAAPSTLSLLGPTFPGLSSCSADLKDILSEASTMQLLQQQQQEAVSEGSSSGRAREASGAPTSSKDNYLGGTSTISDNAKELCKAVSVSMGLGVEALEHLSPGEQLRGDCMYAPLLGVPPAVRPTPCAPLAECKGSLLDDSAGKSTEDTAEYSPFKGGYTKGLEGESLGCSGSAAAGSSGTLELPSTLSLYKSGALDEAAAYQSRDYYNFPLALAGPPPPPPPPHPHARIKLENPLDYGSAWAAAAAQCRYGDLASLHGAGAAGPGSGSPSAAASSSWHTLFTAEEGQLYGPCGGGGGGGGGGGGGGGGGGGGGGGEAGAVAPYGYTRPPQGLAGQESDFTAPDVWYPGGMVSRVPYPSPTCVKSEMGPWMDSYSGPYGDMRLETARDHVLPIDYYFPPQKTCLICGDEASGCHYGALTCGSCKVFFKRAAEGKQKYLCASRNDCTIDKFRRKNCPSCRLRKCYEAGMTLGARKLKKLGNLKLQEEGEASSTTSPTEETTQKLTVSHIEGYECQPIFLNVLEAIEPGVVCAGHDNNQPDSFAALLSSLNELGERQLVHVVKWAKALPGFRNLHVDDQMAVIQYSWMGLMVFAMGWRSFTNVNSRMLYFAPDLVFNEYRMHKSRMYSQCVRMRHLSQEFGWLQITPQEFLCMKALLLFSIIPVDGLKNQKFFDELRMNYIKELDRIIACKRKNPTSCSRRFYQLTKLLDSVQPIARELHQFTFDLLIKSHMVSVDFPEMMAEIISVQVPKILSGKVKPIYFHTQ
Sequence of Luciferin 4-monooxygenase (Photinus pyralis) (P08659 whole entry, looked up): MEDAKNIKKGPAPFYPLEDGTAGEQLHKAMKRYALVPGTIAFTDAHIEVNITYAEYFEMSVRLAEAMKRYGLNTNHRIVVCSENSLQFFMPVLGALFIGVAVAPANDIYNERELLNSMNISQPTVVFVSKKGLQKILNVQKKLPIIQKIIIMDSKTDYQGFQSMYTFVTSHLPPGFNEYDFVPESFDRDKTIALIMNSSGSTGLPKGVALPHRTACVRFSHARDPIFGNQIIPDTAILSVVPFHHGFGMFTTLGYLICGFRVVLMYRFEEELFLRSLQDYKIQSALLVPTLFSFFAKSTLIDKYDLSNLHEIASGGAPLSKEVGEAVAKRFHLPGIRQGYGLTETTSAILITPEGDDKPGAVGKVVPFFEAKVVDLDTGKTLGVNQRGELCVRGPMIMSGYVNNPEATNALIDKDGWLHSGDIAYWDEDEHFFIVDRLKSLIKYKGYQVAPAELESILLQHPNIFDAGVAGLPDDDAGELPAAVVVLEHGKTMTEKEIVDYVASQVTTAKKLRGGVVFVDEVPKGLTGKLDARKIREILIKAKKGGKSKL
Sequence of Cytochrome P450 3A4 (Homo sapiens) (P08684 whole entry, looked up): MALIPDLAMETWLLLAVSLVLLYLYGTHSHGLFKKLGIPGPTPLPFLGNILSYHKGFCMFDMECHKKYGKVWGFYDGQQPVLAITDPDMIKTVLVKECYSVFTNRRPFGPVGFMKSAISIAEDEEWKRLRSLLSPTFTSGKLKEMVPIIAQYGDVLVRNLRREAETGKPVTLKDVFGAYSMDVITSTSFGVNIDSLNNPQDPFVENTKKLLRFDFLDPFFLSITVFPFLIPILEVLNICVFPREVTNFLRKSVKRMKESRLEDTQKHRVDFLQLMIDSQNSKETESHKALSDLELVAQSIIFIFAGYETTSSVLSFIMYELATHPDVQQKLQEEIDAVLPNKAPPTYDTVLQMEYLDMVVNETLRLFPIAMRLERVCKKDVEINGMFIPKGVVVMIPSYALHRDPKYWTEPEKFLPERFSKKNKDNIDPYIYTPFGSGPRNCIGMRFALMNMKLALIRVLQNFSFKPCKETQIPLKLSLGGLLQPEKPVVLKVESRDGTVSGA

COc1ccc2nc(N)sc2c1
inactive: outcome [1] | activation [2] 3.27% and 6.72% | outcome [3]

C=CCOC(=O)c1ccccc1C(=O)OCC=C
inactive: activity change, negative = cytotoxicity [4] -8.09% | Potency [5]

COc1c2ccoc2cc2oc(=O)ccc12
inactive: Potency [6] > 46 µM | Potency [5]

O=NCc1ccc([N+](=O)[O-])o1
active: Potency (W2) 6.01 µM
inactive: Potency [7] | activity, negative = inhibition ([8]; parasite line A) -23.3% | activity, negative = inhibition ([8]; parasite line B) 5.01% | Potency (AA1029) | Potency (ATS189) | Potency (ATS95) | Potency (CP238) | Potency (CP262) | Potency (CP265) | Potency (CP286) | Potency (PC15)

O=NO
inactive: activity change, negative = cytotoxicity [4] -19.4% and -4.96%

O=C(O)CC(C(=O)O)C(CC(=O)O)C(=O)O (stereo not given)
inactive: activity change, negative = cytotoxicity [4] -8.87%

CN1CC[C@H](CN2c3ccccc3Sc3ccccc32)C1
active: activity change, negative = inhibition [9] -75.3% | Potency (AA1029) 5.01 µM | Potency (ATS189) 11.2 µM | Potency (ATS95) 12.6 µM | Potency (CP238) 8.91 µM | Potency (CP265) 11.2 µM | Potency (CP286) 12.6 µM | Potency (PC15) 11.2 µM | Potency (W2) 1.9 µM
inactive: outcome [10] | Potency [7] | Potency (CP262)

CCCCC(CC)CN (stereo not given)
inactive: activation [2] 5.31% and -4.67% | outcome [3]

CCCCCCCCCCCCCCCC(=O)OCC(O)C1OC(=O)C(O)=C1O (stereo not given)
inactive: Potency [7]

c1ccc2c(c1)c1cccc3ccc4cccc2c4c31
inactive: Potency [5] | outcome [3] | activation [11] 2.22% and -5.73%

Cc1ccc(N)c([N+](=O)[O-])c1
inactive: Potency [5]

C=Cc1ccccc1Cl
inactive: activation [2] -2.34% | outcome [3]

CCN1/C(=C/C=C/C=C/c2sc3ccccc3[n+]2CC)Sc2ccccc21
inactive: Potency (CP262)
active: Potency [7] 32.2 µM | Potency ([8]; parasite line A) 2.82 µM | Potency ([8]; parasite line B) 3.98 µM | Potency (AA1029) 3.98 µM | Potency (ATS189) 4.47 µM | Potency (ATS95) 5.01 µM | Potency (CP238) 3.16 µM | Potency (CP265) 5.01 µM | Potency (CP286) 0.708 µM | Potency (PC15) 4.47 µM | Potency (W2) 1.51 µM

O=C1c2ccccc2C(=O)C1c1ccc2ccccc2n1
inactive: activity change, negative = inhibition [9] 21.8% [at 17.2 µM] | outcome [10] | outcome [1] | activation [11] -2.81% and -4.97%

Clc1cc(Cl)c(Cl)cc1Cl
inactive: Potency [5]

S=C1NC=NC2N=CNC12 (stereo not given)
inactive: Potency [7] | activity, negative = inhibition ([8]; parasite line A) -17.9% | activity, negative = inhibition ([8]; parasite line B) -14.3% | Potency (AA1029) | Potency (ATS189) | Potency (ATS95) | Potency (CP238) | Potency (CP262) | Potency (CP265) | Potency (CP286) | Potency (PC15) | Potency (W2)

CN(C)CCCCCCN(C)C
inactive: Potency [5] | Potency [7] | activity, negative = inhibition ([8]; parasite line A) 13.6% | activity, negative = inhibition ([8]; parasite line B) -6.83% | Potency (AA1029) | Potency (ATS189) | Potency (ATS95) | Potency (CP238) | Potency (CP262) | Potency (CP265) | Potency (CP286) | Potency (PC15) | Potency (W2)

C=CC(=O)OCCOCCOCCOCCOC(=O)C=C
active: Potency [5] 20 µM and 25.1 µM

COc1ccccc1CNc1nc(-c2ccc(C(=O)N(C)C)cc2)nc2ccccc12
inactive: activity change, negative = inhibition [9] -1.92% | outcome [10] | Potency [6] > 46 µM

COCC(=O)O
inactive: activity change, negative = cytotoxicity [4] 3.33% | Potency [5] | activation [11] 1.9% and -4.38%

COc1ccc2[nH]cc(CCNc3ncncc3-c3ccccc3C(F)(F)F)c2c1
inactive: activity change, negative = inhibition [9] -3.73% | outcome [10] | Potency [6] > 46 µM | outcome [1]

Nc1ccc(Cl)cc1Cl
inactive: activity change, negative = cytotoxicity [4] 7.32% | Potency [5]

Cc1cccc([N+](=O)[O-])c1C
inactive: Potency [5] | activation [2] 2.99% and 5.65% | outcome [3]
